{"source": "PubChem BioAssay AID932", "about": "(The Scripps Research Institute Molecular Screening Center, 2007)", "note": "About 5,100 (2.5%) of roughly 200,000 compounds were called active. Many of the other results were omitted from the sample, so actives are more common in it than they were. A number with no mark means an inactive call.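 The calls were made as follows: active = activation above the screen-wide mean activation plus 3 SD (cut at about 130% in these data); inactive = the rest.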", "data": [{"assay": "potentiators of IFN-gamma driven STAT1 reporter – cell-based, HTS, luciferase reporter, primary screen (AID 932);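 also: raw ratio to IFN-gamma control signal so 100% means no change and 0% no light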", "conditions": "NIH 3T3 STAT1-luciferase reporter, luminescence, at 5.5 µM, stronger effect = higher value, 100% = IFN-gamma alone, no compound", "values": [{"smiles": "Cc1cc(C(=O)CC#N)c(C)n1-c1c(C)n(C)n(-c2ccccc2)c1=O", "activation (% of control)": "102%"}, {"smiles": "Cc1ccc(-c2cc(C(=O)N/N=C/C=C/c3ccco3)c3ccccc3n2)cc1C", "activation (% of control)": "78.9%"}, {"smiles": "O=C(C1=C[C@H](c2coc3ccccc3c2=O)C[C@H](OCc2ccc(CO)cc2)O1)N1CCOCC1", "activation (% of control)": "102%"}, {"smiles": "Nc1ccc(-c2nnc(-c3ccc(-c4ccccc4)cc3)o2)cc1", "activation (% of control)": "139% (active)"}, {"smiles": "Cc1cc(C)nc(N2CCC(C(=O)Nc3ccc4c(c3)OCCO4)CC2)n1", "activation (% of control)": "101%"}, {"smiles": "CCOc1ccc(NC(=O)CN(C)CC(=O)NC(C)c2ccccc2)cc1OCC", "note": "(configuration not stated)", "activation (% of control)": "99.4%"}, {"smiles": "O=C(Nc1ccc(NC(=O)c2cccs2)cn1)c1ccco1", "activation (% of control)": "142% (active)"}, {"smiles": "CC(C)(C)NC(=O)NC(=O)COC(=O)C1(C)CC1(Cl)Cl", "note": "(configuration not stated)", "activation (% of control)": "104%"}, {"smiles": "Cc1ccccc1-n1cc(CNC(=O)CC2C(=O)NCCN2C/C=C/c2ccccc2)cn1", "note": "(configuration not stated)", "activation (% of control)": "100%"}, {"smiles": "Cc1ccc(C)n1NC(=O)c1ccc([N+](=O)[O-])cc1", "activation (% of control)": "97.7%"}, {"smiles": "O=C(NC(=S)Nc1cccc(-c2ccc(CO)o2)c1)c1cccs1", "activation (% of control)": "93.4%"}, {"smiles": "C(=N\\Nc1ccc2ccccc2n1)/c1ccc2c(c1)OCO2", "activation (% of control)": "35.8%"}, {"smiles": "COC(=O)c1sccc1NC(=O)c1csc2c1CCCC2", "activation (% of control)": "106%"}, {"smiles": "CCN(CC)S(=O)(=O)c1ccc(OC(C)C)c(N)c1", "activation (% of control)": "98.6%"}, {"smiles": "CC(=C/c1ccccc1)/C=N/NC(=O)c1cc(C)oc1C", "activation (% of control)": "117%"}, {"smiles": "N=c1c2c(-c3ccccc3)c(-c3ccccc3)n(Cc3ccccc3)c2ncn1CCCO", "activation (% of control)": "102%"}, {"smiles": "Cc1cc(NC(=O)CSc2nnc(Nc3ccccc3F)s2)no1", "activation (% of control)": "102%"}, {"smiles": "c1ccc2cc3c(NCCN4CCOCC4)ccnc3cc2c1", "activation (% of control)": "137% (active)"}, {"smiles": "COc1cccc(CNC(=O)CCC2CCCN(C(=O)c3ccoc3C)C2)c1", "note": "(configuration not stated)", "activation (% of control)": "105%"}, {"smiles": "CC1CN(CCOc2ccccc2[N+](=O)[O-])CC(C)O1", "note": "(configuration not stated)", "activation (% of control)": "101%"}, {"smiles": "CC(=O)NCC(=O)N1CCCC(C(=O)c2ccc3c4c(cccc24)CC3)C1", "note": "(configuration not stated)", "activation (% of control)": "99.2%"}, {"smiles": "OCCCN1c2ccccc2Nc2nnc(-c3ccccc3)cc21", "activation (% of control)": "156% (active)"}, {"smiles": "COc1ccc(/C=C/C(=O)N2CCCC2)cc1OC", "activation (% of control)": "84.7%"}, {"smiles": "CC(C)COC(=O)c1ccc(NC(=O)C2C3C=CC(C3)C2C(=O)O)cc1", "note": "(configuration not stated)", "activation (% of control)": "138% (active)"}, {"smiles": "COCCNc1nc(N)c([N+](=O)[O-])c(NCCO)n1", "activation (% of control)": "114%"}, {"smiles": "Cc1ccc(C(=O)N/C(=C\\c2cccs2)C(=O)NCCc2ccccn2)cc1C", "activation (% of control)": "103%"}, {"smiles": "O=C(Nc1nc2ccc(S(=O)(=O)N3CCCC3)cc2s1)C1CCCO1", "note": "(configuration not stated)", "activation (% of control)": "95.5%"}]}]}
